# According to PubChem BioAssay AID1259421 (Broad Institute, 2018):
# Values joined by “and” are separate entries in the source; they are usually repeats but may differ in a detail not shown here. Equal values may be shown once. Screen size: about 6,400 compounds; about 610 (9.5%) were called active. This is one part of a sample in which actives are shown more often than they occur. Cut-off read from the data, not from the text of the source: active = activity change below about -70%; inconclusive = no clear call, values can overlap the other calls; inactive = above that. Some compounds were tested as several samples or in several runs, with calls that do not always agree. Where a SMILES comes first, the peptide text is derived from it. The star is where a group is joined. PhAc = O=C(Cc1ccccc1)*
# Test: Toxoplasma gondii ME49Luc growth in HeLa cells, luciferase, no IFN-y, primary screen (AID 1259421)
# Settings: T. gondii ME49Luc in HeLa, 72 h, stronger effect = lower value, concentration not given here
row,Compound,"activity change, negative = inhibition"
1,CC(C)OC(=O)c1cc2c(OCC(O)CNC(C)(C)C)cccc2[nH]1 (stereo unspecified),5.25% (inactive) and 2.42% (inactive)
2,CCCCCCCCCCC(C)(C)C(=O)Nc1c(OC)cc(OC)cc1OC,16.9% (inactive)
3,C[C@H](NC(=O)[C@@H](O)c1cc(F)cc(F)c1)C(=O)N[C@@H]1C(=O)N(C)c2ccccc2-c2ccccc21,26.6% (inactive)
4,O=C(O)c1cc(-c2ccccc2)nc2ccccc12,42.2% (inactive) and 11.3% (inactive)
5,CC[C@@H](C(=O)[C@@H](C)[C@@H](O)[C@H](C)[C@@H]1O[C@@H]([C@@H](CC)C(=O)O)CC[C@@H]1C)[C@H]1O[C@]2(C=C[C@@H](O)[C@]3(CC[C@@](C)(C4CC[C@](O)(CC)[C@H](C)O4)O3)O2)[C@H](C)C[C@@H]1C (stereo partly specified),-83.1% (active)
6,CCOC(=O)NCC(Cc1ccc(OCCc2nc(-c3ccccc3)oc2C)cc1)N/C(C)=C/C(=O)c1ccc(C(F)(F)F)cc1 (stereo unspecified),-49.9% (inactive)
7,Cc1cc(C2CCCCC2)n(O)c(=O)c1,-76.5% (active) and -74.6% (active) and -92.8% (active)
8,O=C(c1ccc(C(=O)N2CCC(N3CCCC3)CC2)c(Nc2ccccc2)c1)N1CCC(N2CCCC2)CC1,-4.76% (inactive)
9,CCCCCCn1c(=O)c2c(ncn2C)n(C)c1=O,11.4% (inactive)
10,COc1cc2ncn(-c3cc(OCc4ccccc4C(F)(F)F)c(C(N)=O)s3)c2cc1OC,-75.1% (active)
11,CC(C)(C)OC(=O)N[C@H]1CCCCC/C=C\[C@@H]2C[C@@]2(C(=O)NS(=O)(=O)C2CC2)NC(=O)[C@@H]2C[C@@H](OC(=O)N3Cc4cccc(F)c4C3)CN2C1=O,19.7% (inactive)
12,Cc1cn([C@H]2C[C@H](N=[N+]=[N-])[C@@H](CO)O2)c(=O)[nH]c1=O,-81.6% (active)
13,CN(C)C1C(=O)C(C(N)=O)C(=O)C2(O)C(=O)C3C(=O)c4c(O)ccc(Cl)c4C(O)C3CC12 (stereo unspecified),321% (inactive)
14,CN1C[C@H](C(=O)N[C@]2(C)O[C@@]3(O)[C@@H]4CCCN4C(=O)[C@H](Cc4ccccc4)N3C2=O)C[C@@H]2c3cccc4[nH]cc(c34)C[C@H]21,5.44% (inactive) and 2.08% (inactive)
15,CCOC(=O)CNC(=O)[C@@H]1CCCN1C(=O)Cc1ccccc1 (PhAc-Pro-Gly-OEt),13.8% (inactive)
16,CC(=O)O[C@H]1C[C@@]2(C)[C@@H](C[C@@H](O)C3[C@]2(C)CC[C@H]2[C@H](C)[C@H](O)CC[C@]32C)/C1=C(/CCC=C(C)C)C(=O)O (stereo partly specified),-16.8% (inactive) and -21.5% (inactive)
17,N#C/C(=C/c1ccc(O)c(O)c1)C(N)=O,7.91% (inactive)
18,Cc1ccc2ccc3ccc(C)nc3c2n1,-94.5% (active)
19,CC(=O)O[C@@H]1CC2C(C)(C)[C@H](O)CC[C@]2(C)C2CC[C@@]3(C)[C@H](c4ccoc4)OC(=O)C4OC43[C@@]21C (stereo partly specified),14.1% (inactive)
20,Cc1ncc(NC(=O)c2ccc(CN3CCN(C)CC3)c(C(F)(F)F)c2)cc1Nc1nccc(-c2cccnc2)n1,-77.9% (active)
21,FC(F)OC(Cl)C(F)(F)F (stereo unspecified),4.04% (inactive)
22,CC(=O)OCC(=O)[C@@]1(O)CCC2C3CCC4=CC(=O)CC[C@]4(C)[C@@]3(F)[C@@H](O)C[C@@]21C (stereo partly specified),-4.8% (inactive)
23,COc1cc2ncnc(Nc3ccc(O)c(Br)c3)c2cc1OC,-58.4% (inactive)
24,Cc1cc(C)cc(C(=O)N(C)[C@H](Cc2ccc(-c3ccccc3)cc2)C(=O)N[C@@H](Cc2c[nH]c3ccccc23)C(=O)O)c1,13% (inactive)

row,Compound,"activity change, negative = inhibition"
1,N#C/C(=C/c1ccc(O)c(O)c1)C(=O)NCCCc1ccccc1,-10.8% (inactive)
2,CN1CCc2cc3c(cc2C(=O)Cc2ccc4c(c2C1)OCO4)OCO3,7.67% (inactive)
3,CCOC(=O)c1cnc[nH]1,7.3% (inactive)
4,C[C@]1(Cn2ccnn2)C(C(=O)O)N2C(=O)CC2S1(=O)=O (stereo partly specified),0.084% (inactive)
5,O=c1cc(O)c(Cl)c[nH]1,4.32% (inactive)
6,C=C1C(=C/C=C2\CCC[C@]3(C)[C@@H]([C@H](C)/C=C/[C@@H](O)C4CC4)CC[C@@H]23)C[C@@H](O)C[C@@H]1O,12.8% (inactive)
7,CCC[C@@H]1C[C@@H](C(=O)N[C@@H]([C@H]2O[C@H](SC)[C@H](O)[C@@H](O)[C@@H]2O)[C@@H](C)O)N(C)C1,0.0317% (inactive)
8,O=C(O)c1cc(=O)c2ccc(Cl)cc2[nH]1,9.46% (inactive) and -2.93% (inactive)
9,COC(=O)Nc1nc2ccc(C(=O)c3ccccc3)cc2[nH]1,-65.6% (inactive) and -76% (active)
10,CCO[C@H]1OC(=O)C[C@@H]1NC(=O)[C@@H]1CCCN1C(=O)[C@@H](NC(=O)c1ccc(N)c(Cl)c1)C(C)(C)C,3.07% (inactive)
11,O=C(O)c1cc(N(Cc2ccccc2O)Cc2ccccc2O)ccc1O,2.11% (inactive)
12,C[C@]12CCC(=O)C=C1[C@@H]1C[C@@H]1[C@H]1[C@@H]3[C@@H]4C[C@@H]4[C@@]4(CCC(=O)O4)[C@@]3(C)CC[C@@H]12,-75.7% (active) and -36.5% (inactive)
13,COc1cc2c(cc1OC)CN(CCc1ccc(NC(=O)c3cc(OC)c(OC)cc3NC(=O)c3cnc4ccccc4c3)cc1)CC2,1.38% (inactive)
14,O=C(O)CCc1c[nH]c2ccccc12,16.9% (inactive)
15,OCC1OC(n2cnc3c(NC4CCCC4)ncnc32)C(O)C1O (stereo unspecified),1.64% (inactive)
16,Oc1c(Cl)cc(Cl)c2cccnc12,-83.9% (active) and -88% (active) and -90% (active)
17,CCCCN(CCCC)C(=O)CN1C[C@H](c2ccc3c(c2)OCO3)[C@@H](C(=O)O)[C@@H]1c1ccc(OC)cc1,2.8% (inactive)
18,CCCOc1ccc(Br)cc1-c1cc(-c2ccc(Cl)cc2)[nH]c1-c1ccncc1,-7.79% (inactive)
19,COC(=O)NC(C(=O)N[C@@H](Cc1ccccc1)C(O)CN(Cc1ccc(-c2ccccn2)cc1)NC(=O)C(NC(=O)OC)C(C)(C)C)C(C)(C)C (stereo partly specified),-10.1% (inactive)
20,N=C(N)c1ccc2cc(OC(=O)c3ccc(N=C(N)N)cc3)ccc2c1,4.69% (inactive)
21,CNC(=O)[C@H](Cc1ccccc1)NC(=O)[C@H](CC(C)C)[C@H](CSc1cccs1)C(=O)NO,-1.31% (inactive) and 10.6% (inactive)
22,COc1ccc(-c2ccc3ncc4c(c3c2)n(-c2ccc(N3CCNCC3)c(C(F)(F)F)c2)c(=O)n4C)cn1,-88.5% (active)
23,CC(=O)c1cc([N+](=O)[O-])c(Sc2cccc(Cl)c2Cl)s1,14.1% (inactive)
24,CCCCCCCCNC[C@@H](O)[C@H](O)[C@@H](O)[C@@H](O)CO,17.8% (inactive)

row,Compound,"activity change, negative = inhibition"
1,CCC(=O)OCC(=O)[C@@]1(OC(=O)CC)[C@@H](C)C[C@H]2[C@@H]3CCC4=CC(=O)C=C[C@]4(C)[C@@]3(F)[C@@H](O)C[C@@]21C,-3.54% (inactive)
2,CC(C)(C)NC(=O)[C@H]1CCC2C3CCC4NC(=O)C=C[C@]4(C)C3CC[C@@]21C (stereo partly specified),13.3% (inactive)
3,COc1cc([C@@H]2c3cc4c(cc3C(OC3OC5COC(C)OC5C(O)C3O)C3OCC(=O)[C@@H]32)OCO4)cc(OC)c1O (stereo partly specified),-24.1% (inactive)
4,C[C@H]1[C@H](C)CC[C@]2(C(=O)O)CC[C@]3(C)C(=CCC4[C@@]5(C)C[C@@H](O)[C@H](O)[C@@](C)(CO)C5[C@H](O)C[C@]43C)[C@H]12 (stereo partly specified),-87.6% (active)
5,C[C@H]1CC[C@@]2(OC1)O[C@H]1C[C@H]3[C@@H]4CC[C@@H]5C[C@@H](O)CC[C@]5(C)[C@H]4CC[C@]3(C)[C@H]1[C@@H]2C,10.8% (inactive)
6,C#C[C@]1(O)CC[C@H]2[C@@H]3CCC4=CC(=O)CC[C@@H]4C3CC[C@@]21CC (stereo partly specified),-83.6% (active)
7,CCNC(=O)/C=C/c1cccc(Br)c1,53.2% (inactive)
8,C=C1CC[C@H](O)C/C1=C/C=C1\CCC[C@]2(C)[C@@H]([C@H](C)CC[C@@H](O)C(C)(C)O)CC[C@@H]12,1.97% (inactive)
9,CN(C)CCOc1ccc(/C(=C(/CCCl)c2ccccc2)c2ccccc2)cc1,-77.6% (active) and -84.8% (active)
10,Cc1cc(Nc2ccc(NC(=O)c3ccc(Nc4ccnc5ccccc45)cc3)cc2)nc(N)n1,-89.9% (active)
11,CO/N=C(\C(=O)N[C@@H]1C(=O)N2C(C(=O)O)=C(C[n+]3ccn4ncccc43)CS[C@H]12)c1nsc(N)n1,12% (inactive)
12,CN1CCN(c2ccc3nc(-c4ccc5nc(-c6ccc(O)cc6)[nH]c5c4)[nH]c3c2)CC1,-23.1% (inactive)
13,C=C1C(=O)O[C@@H]2[C@H]3O[C@]3(C)CC/C=C(\C)CC[C@@H]12,6.15% (inactive)
14,CCC(=O)NS(=O)(=O)c1ccc(-c2c(-c3ccccc3)noc2C)cc1,23.5% (inactive)
15,CC(O)COC[C@H]1O[C@@H]2O[C@H]3[C@H](O)[C@@H](O)[C@@H](O[C@H]4[C@H](O)[C@@H](O)[C@@H](O[C@H]5[C@H](O)[C@@H](O)[C@@H](O[C@H]6[C@H](O)[C@@H](O)[C@@H](O[C@H]7[C@H](O)[C@@H](O)[C@@H](O[C@H]8[C@H](O)[C@@H](O)[C@@H](O[C@H]1[C@H](O)[C@H]2O)O[C@@H]8COCC(C)O)O[C@@H]7COCC(C)O)O[C@@H]6COCC(C)O)O[C@@H]5COCC(C)O)O[C@@H]4COCC(C)O)O[C@@H]3COCC(C)O (stereo partly specified),10.2% (inactive)
16,CCCCCCCC/C=C\CCCCCCCC(=O)N[C@@H](CO)Cc1ccc(O)cc1,4.92% (inactive)
17,CCO[C@@H](Cc1ccc(OCCc2ccc(OS(C)(=O)=O)cc2)cc1)C(=O)O,11% (inactive)
18,N=C(N)S/C=C\C(=O)O,28% (inactive)
19,CCOc1ccc(Cc2cc([C@@]34OC[C@@](CO)(O3)[C@@H](O)[C@H](O)[C@H]4O)ccc2Cl)cc1,12.2% (inactive)
20,Cc1c(OCC(F)(F)F)ccnc1C[S@@](=O)c1nc2ccccc2[nH]1,83.6% (inactive)
21,NC(=O)CCC1NC(=O)C(Cc2ccccc2)NC(=O)C(Cc2ccc(O)cc2)NC(=O)CCSSCC(C(=O)N2CCCC2C(=O)NC(CCCN=C(N)N)C(=O)NCC(N)=O)NC(=O)C(CC(N)=O)NC1=O (stereo unspecified),7.89% (inactive)
22,N#CCC(=O)NN,10.7% (inactive)
23,Cc1cc(Cn2cnc3c2C[C@@H](C(=O)O)N(C(=O)C(c2ccccc2)c2ccccc2)C3)ccc1N(C)C,25.4% (inactive)
